Measured values as given in paper PMC4336329 (PLoS ONE, 2015).
About 14,000 (4.5%) of roughly 310,000 compounds showed an effect of 50% or more. Effects have a minus sign here. Only a selection was taken, and strong results are over-represented in it overall.

These compounds were tested against human ether-à-go-go-related gene (hERG) potassium channel (human, UniProt Q12809) (assay: primary screen, population patch clamp on CHO cells stably expressing hERG; higher = less effect of the substance).
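Further: peak tail current of the secondary pulse compared with the same well before compound.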

Sequence of human ether-à-go-go-related gene (hERG) potassium channel (Q12809 whole entry, looked up): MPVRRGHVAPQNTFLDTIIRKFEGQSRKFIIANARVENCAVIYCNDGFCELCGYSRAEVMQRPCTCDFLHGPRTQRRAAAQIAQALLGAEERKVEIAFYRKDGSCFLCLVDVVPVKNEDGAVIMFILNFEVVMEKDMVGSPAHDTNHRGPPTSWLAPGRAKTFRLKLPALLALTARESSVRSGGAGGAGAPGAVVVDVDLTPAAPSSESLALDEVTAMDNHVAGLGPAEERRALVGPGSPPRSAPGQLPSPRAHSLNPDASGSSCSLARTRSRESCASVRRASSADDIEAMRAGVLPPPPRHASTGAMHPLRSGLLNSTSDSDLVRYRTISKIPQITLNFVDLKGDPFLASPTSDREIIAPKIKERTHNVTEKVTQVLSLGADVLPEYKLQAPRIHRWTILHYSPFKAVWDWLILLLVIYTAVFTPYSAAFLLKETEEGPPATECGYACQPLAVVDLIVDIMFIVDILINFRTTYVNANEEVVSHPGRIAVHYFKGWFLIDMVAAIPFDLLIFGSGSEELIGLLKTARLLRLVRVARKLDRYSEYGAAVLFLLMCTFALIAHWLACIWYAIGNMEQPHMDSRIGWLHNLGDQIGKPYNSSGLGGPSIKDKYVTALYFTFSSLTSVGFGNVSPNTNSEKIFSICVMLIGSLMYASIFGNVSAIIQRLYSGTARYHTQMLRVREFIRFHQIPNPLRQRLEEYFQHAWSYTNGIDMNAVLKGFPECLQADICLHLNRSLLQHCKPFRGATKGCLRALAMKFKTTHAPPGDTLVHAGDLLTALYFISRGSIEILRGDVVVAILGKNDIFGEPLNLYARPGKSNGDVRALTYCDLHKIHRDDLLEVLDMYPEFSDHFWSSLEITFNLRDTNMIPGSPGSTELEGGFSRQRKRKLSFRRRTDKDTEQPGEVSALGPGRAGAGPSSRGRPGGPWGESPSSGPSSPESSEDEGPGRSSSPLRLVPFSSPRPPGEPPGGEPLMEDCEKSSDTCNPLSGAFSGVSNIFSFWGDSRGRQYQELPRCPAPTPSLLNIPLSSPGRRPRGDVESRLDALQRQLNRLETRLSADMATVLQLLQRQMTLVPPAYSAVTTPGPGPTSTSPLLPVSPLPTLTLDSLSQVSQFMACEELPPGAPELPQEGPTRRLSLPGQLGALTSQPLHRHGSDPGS

Structure (SMILES)	hERG current change (%, negative = inhibition) at 10uM [%]
CCN(CC)CCNC(=S)Nc1ccc2nc(N3CCN(C)CC3)cc(C)c2c1	-1.04
Cc1ccccc1NC(=S)NC(NC(=O)CF)C(Cl)(Cl)Cl (centres unmarked)	2.77
CCCCSCCCNC(=O)c1cn(CC)c2ccc(S(=O)(=O)N3CCOCC3)cc2c1=O	-44.9
Cc1cc2cc(CCNC(=O)CC(C)(C)C)c(=O)[nH]c2cc1C	7.53
Cc1onc(C(=O)NCc2cccs2)c1[N+](=O)[O-]	9.7
O=C(Nc1ccccn1)C(NS(=O)(=O)c1cccc2nsnc12)c1ccccc1 (centres unmarked)	-4.67
O=C1CCCN1CCCNc1ncnc2sccc12	3.29
Cc1cc(-c2nn(-c3ccccc3F)cc2CN2CCCC(CO)C2)c(C)s1 (centres unmarked)	-7.33
C=CCn1c(SCC(=O)NCCO)nc2sc(C)c(C)c2c1=O	11.6
COc1ccc(-c2cc3ccccc3[nH]2)cc1	7.8
CCN(Cc1ccccc1)C(=O)COC(=O)c1cc(=O)[nH]c2ccccc12	-4.27
CCN(CC)Cc1ccccc1Sc1ccccc1.O=C(O)/C=C\C(=O)O	-53.3
O=C(Oc1ccc(-c2nc(-c3ccccn3)no2)cc1)c1ccccc1	7.73
CCOC(=O)n1c(=O)n(Cc2ccc(Cl)cc2Cl)c2ccccc21	-3.22
CCc1ccc(NC(=O)COc2coc(CN3CCN(c4ccccc4)CC3)cc2=O)cc1	12.3
CCOC(=O)C1=C(C)NC(=O)C(C(N)=O)C12CCCCC2 (centres unmarked)	12.4
CCOC(=O)C1=C[C@]2(CC)CCCN3CCc4c(n1c1ccccc41)[C@@H]32	-91.8
CCc1c(C)nc2ncnn2c1N1CCC(C(=O)N2CCN(c3ccc(F)cc3)CC2)CC1	-67.9
CC1=C(C(=O)OCC2CCCO2)C(c2ccccc2)C2=C(CCCC2=O)N1 (centres unmarked)	11.2
COc1ccccc1Cc1nc(-c2cccnc2)no1	14.8
O=C(Nc1ccc2ccccc2c1)N1CCCN(CCOc2ccccc2)CC1	-66
Cl.Nc1c2c(nc3ccccc13)CCCC2	-39.7

Structure (SMILES)	hERG current change (%, negative = inhibition) at 10uM [%]
CCc1ccc2[nH]c(=O)c(CN(Cc3ccccc3OC)Cc3nnnn3Cc3ccco3)cc2c1	-14.3
O=C(C1CCCC1)N1CCC(CO)(Cc2ccccc2Cl)CC1	-44.3
CC1CCN(C(=S)c2ccc(O)cc2)CC1	-14.1
CCC(=O)Nc1ccc2c(c1)nc(CCN1CCN(C)CC1)n2C	29.3
COc1ccc(C2(CNC(=O)c3cccc([N+](=O)[O-])c3)CCOCC2)cc1	0.0345
c1ccc2c(c1)[nH]c1c(N3CCSCC3)ncnc12	-4.82
C=CCn1c(SCC(=O)Nc2cccc3ccccc23)nc(O)c(CC)c1=O	3.7
C=CCn1c(Cc2csc(N)n2)nnc1SCC(=O)OCC	-0.614
CC(C)CCN1CCN(Cc2cccs2)CC1CCO (centres unmarked)	-10.7
CCCn1cc(CN2CCCC(C(=O)c3cccc(OC(C)C)c3)C2)c(C)n1 (centres unmarked)	-35.5
Cc1ccc(NC(=O)NCCN2CCN(c3ccccc3)CC2)cc1Cl	16.7
Cc1ccc(CNC(=O)C2CCC(=O)N(CCc3ccc(Cl)cc3)C2)s1 (centres unmarked)	-69.4
c1cc2c3c(cccc3c1)C(N1CCCCC1)=N2	-66.2
O=C(O)Cn1c(=O)cnc2ccccc21	9.56
c1ccc(CC2CCN(C3=Nc4cccc5cccc3c45)CC2)cc1	-80
COc1ccc2c(c1)CCc1c(C(=O)N3CCCC3)noc1-2	-7.79
COc1ccc(NC(=S)N2CCCN(Cc3cc(C)ccc3C)C2)cc1	-12.7
COc1ccc(CCNC(=O)c2ccc(N3CCCC3=O)cc2)cc1OC	15.3
CC(C)N(CCn1c(SCC(=O)N2CC(=O)Nc3ccccc32)nc2ccccc2c1=O)C(C)C	-76.6
Cc1ccc(C(=O)c2cc([N+](=O)[O-])ccc2N2CCCCC2)cc1C	6.24
O=C(NC1CC1)C1CCN(C2CCN(C(=O)Cc3ccc(F)cc3)CC2)CC1	-2.99
O=C(COC(=O)C1CCCC1)Nc1ncc(Cl)cc1Cl	5.91
